Consider 40 molecules from PubChem BioAssay (NCATS).

Records with an inconclusive call do not appear. Active and inactive are the calls of the source. Unless noted, calls come from the whole dose curve.

Assay [1] can be described thus: Primary qHTS for inhibitors of SARS-S pseudo-typed particle cell entry (AID 1479145). Note: nearly all actives have a fitted effect of over 45% in size. Note: potency is the fitted concentration of half-maximal effect. A general note: In qHTS, concentration-response curves come from the screen itself.
Assay [2] is described as follows: Primary qHTS for Huh7 cytotoxicity: counterscreen for inhibitors of MERS-S pseudotyped particle cell entry (AID 1479147). Note: potency is the fitted concentration of half-maximal effect.
Assay [3] in a line: Primary qHTS for inhibitors of MERS-S pseudo-typed particle cell entry (AID 1479149). Note: nearly all actives have a fitted effect of over 60% in size. Note: potency is the fitted concentration of half-maximal effect.
The nature of assay [4]: Primary qHTS for Vero E6 cytotoxicity: counterscreen for inhibitors of SARS-S pseudo-typed particle cell entry (AID 1479150). Note: potency is the fitted concentration of half-maximal effect.
Assay [5] is described as follows: Validation qHTS assay for inhibitors of Activation Induced Cytidine Deaminase (AID): UDG Counterscreen signal (AID 1347427; active = well fitted curve in the direction sought with a large enough effect; an effect the other way counts as inactive or inconclusive). In outline: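 Counterscreen read of UDG activity (2 U/mL, 4/3x) in the FRET deamination format with AID (1 uM, 4/3x), DJC20/DJC23 substrates (250 nM, 4x), 4 h at room temperature. NaOH stop, fluorescence at 560 ex/665 em.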
Assay [6] deals with Single-stranded DNA cytosine deaminase (Homo sapiens) (UniProt Q9GZX7). As to the kind of experiment: Validation qHTS assay for inhibitors of Activation Induced Cytidine Deaminase (AID): AID signal (AID 1347429; active = well fitted curve in the direction sought with a large enough effect; an effect the other way counts as inactive or inconclusive). An outline of the steps:
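AID and UDG were combined and compounds added at final up to 114 uM, then DJC20/DJC23 FRET substrate was added for 4 hr at room temperature. NaOH was then added for 30 min before fluorescence was read at 540/590 nm.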

A short description of assay [7]: Primary qHTS for inhibitors of La Crosse Virus (LACV) - induced cell death in SH-SY5Y cells (AID 1508616; active = well fitted curve in the direction sought with a large enough effect; an effect the other way counts as inactive or inconclusive;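 note: top concentration of the series differs between compounds; higher means more rescue of cells from virus-induced death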). An outline of the steps:
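Luminescent ATP readout (ATPLite 1step, 5 min room temperature) measured rescue from LACV-induced death after 6 days of infection at 0.01 MOI; normalized to infected DMSO wells and uninfected DMSO wells.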

Assay [8] concerns the target Protein phosphatase 1D (Homo sapiens) (UniProt O15297). As to the kind of experiment: RapidFire Mass Spectrometry qHTS Assay for Modulators of WT P53-Induced Phosphatase 1 (WIP1) (AID 1347424; active = well fitted curve in the direction sought with a large enough effect; an effect the other way counts as inactive or inconclusive;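 note: amount of dephosphorylated VEPPL-S-QETFS peptide product formed by WIP1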; note: potency is the fitted concentration of half-maximal effect). An outline of the steps:
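10 nM WIP1 preincubated with compounds 1 hr at room temperature in pH 7.5 Tris buffer with 30 mM MgCl2, 1 mM TCEP; 2 uM VEPPL-pS-QETFS phosphopeptide for 5 min, formic acid quench; dephosphorylated product quantified by RapidFire MS against labelled standard.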

In assay [9] the target is Calcium and integrin-binding protein 1 (Homo sapiens) (UniProt Q99828). As to the kind of experiment: Confirmatory qHTS for Identification of Calcium Integrin Binding Protein 1 (CIB1) Competitor (AID 1508617; active = well fitted curve in the direction sought with a large enough effect; an effect the other way counts as inactive or inconclusive; note: nearly all actives have a fitted effect of over 65% in size). An outline of the steps: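 FP competition: CIB1-GST (1 uM final) in 5 mM HEPES pH 7.4, 125 mM NaCl, 5 mM CaCl2, 0.01% Tween20 preincubated 15 min RT with compounds (up to 114 uM), then FITC-alphaIIb peptide (100 nM), 15 min RT; Ex 480/Em 540.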
Sequence of Calcium and integrin-binding protein 1 (Homo sapiens) (Q99828 whole entry, looked up): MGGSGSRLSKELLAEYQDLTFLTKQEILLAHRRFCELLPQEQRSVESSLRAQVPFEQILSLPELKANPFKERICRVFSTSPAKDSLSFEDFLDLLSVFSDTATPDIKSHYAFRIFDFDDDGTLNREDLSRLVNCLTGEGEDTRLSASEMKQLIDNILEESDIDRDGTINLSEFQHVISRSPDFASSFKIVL

Assay [10] has as its target Protein phosphatase 1D (Homo sapiens) (UniProt O15297). As to the kind of experiment: Rhodamine-PBP qHTS Assay for Modulators of WT P53-Induced Phosphatase 1 (WIP1) (AID 1347425; active = well fitted curve in the direction sought with a large enough effect; an effect the other way counts as inactive or inconclusive). In outline:
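WIP1 (5 nM final) was preincubated with compound for 1 hour at room temperature. It then dephosphorylated 10 uM VEPPL-pS-QETFS peptide in Tris-HCl pH 7.5 with 30 mM MgCl2. Released Pi was detected by 10 uM Rh-PBP fluorescence (ex 525/em 598 nm) read at 1-min intervals for 11 min, as delta f1 - f0.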

Sequence of Protein phosphatase 1D (Homo sapiens) (O15297 whole entry, looked up): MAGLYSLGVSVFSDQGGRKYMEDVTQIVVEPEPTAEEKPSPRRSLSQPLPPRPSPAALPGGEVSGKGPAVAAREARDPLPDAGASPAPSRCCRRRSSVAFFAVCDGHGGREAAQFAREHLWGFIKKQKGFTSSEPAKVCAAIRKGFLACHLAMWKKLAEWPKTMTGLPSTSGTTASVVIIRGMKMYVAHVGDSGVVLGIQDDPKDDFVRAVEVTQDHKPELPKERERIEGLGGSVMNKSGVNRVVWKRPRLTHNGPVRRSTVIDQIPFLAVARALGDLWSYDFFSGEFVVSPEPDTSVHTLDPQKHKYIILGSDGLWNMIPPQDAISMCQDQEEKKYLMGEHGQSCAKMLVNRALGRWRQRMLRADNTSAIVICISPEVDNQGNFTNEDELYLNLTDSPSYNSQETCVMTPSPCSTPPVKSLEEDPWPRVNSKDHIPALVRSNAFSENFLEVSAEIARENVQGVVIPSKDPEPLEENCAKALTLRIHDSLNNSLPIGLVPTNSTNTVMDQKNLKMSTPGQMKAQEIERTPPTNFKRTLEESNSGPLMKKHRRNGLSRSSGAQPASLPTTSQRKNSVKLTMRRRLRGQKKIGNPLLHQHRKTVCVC
Sequence of Single-stranded DNA cytosine deaminase (Homo sapiens) (Q9GZX7 whole entry, looked up): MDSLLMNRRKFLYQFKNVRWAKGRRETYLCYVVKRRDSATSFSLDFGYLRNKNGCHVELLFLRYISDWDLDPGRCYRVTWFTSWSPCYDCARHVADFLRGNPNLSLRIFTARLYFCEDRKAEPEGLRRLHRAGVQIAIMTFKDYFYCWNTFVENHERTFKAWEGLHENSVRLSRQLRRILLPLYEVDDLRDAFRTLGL

`Cc1c(C)c2c(c(C)c1OC(=O)c1cccnc1)CC[C@@](C)(CCC[C@H](C)CCC[C@H](C)CCCC(C)C)O2`: the Potency entry in assay [1], in [2], in [3] and in assay [4] was “inactive” in each case.

Take `CC(C[N+](C)(C)C)OC(N)=O` (stereo unspecified): the Potency entry in assay [1], in assay [2], in [3] and in [4] was “inactive” throughout.

For the molecule `CN[C@@H]1C[C@@H](c2ccc(Cl)c(Cl)c2)c2ccccc21`, the molecule was called inactive in [5], in assay [6] and in [7].

For the molecule `Nc1nc2c(ncn2CCC(CO)CO)c(=O)[nH]1`, the Potency entry in assay [1], in assay [2], in assay [3] and in assay [4] was “inactive” each time.

Consider `C[C@@H]1CN(c2c(F)c(N)c3c(=O)c(C(=O)O)cn(C4CC4)c3c2F)C[C@H](C)N1`, for which the Potency result in assay [1], in assay [2], in [3] and in assay [4] was “inactive” throughout.

With `c1ccc(CCCN2CCN(CCOC(c3ccccc3)c3ccccc3)CC2)cc1`, the call in assay [5] and in assay [6] was inactive.

For the molecule `CCCCCCCC(=O)OCC(O)CO` (stereo unspecified), the Potency entry in assay [1], in assay [2], in [3] and in assay [4] was “inactive” each time.

For `CN1[C@@H]2CC[C@H]1CC(OC(=O)C(O)c1ccccc1)C2` (stereo partly specified), the Potency entry in [1], in assay [2], in assay [3] and in [4] was “inactive” in each case.

As for `CC(=O)[O][Hg][c]1ccccc1`, the Potency was 28.2 µM (active) in [8], 3.98 µM (active) in assay [2], 2.24 µM (active) in [3] and 10 µM (active) in assay [4]. Moreover, the Potency result in assay [9] is “inactive”.

For `Nc1ccc(Cl)cc1N`, the outcome in assay [10] was inactive.

Regarding `NCCCC(N)(C(=O)O)C(F)F` (stereo unspecified), the Potency entry in [1], in [2], in assay [3] and in [4] was “inactive” throughout.

On to `CC(C)C[C@H](NC(=O)[C@@H](O)[C@H](N)Cc1ccccc1)C(=O)O`, for which the Potency result in assay [1], in assay [2], in assay [3] and in assay [4] was “inactive” each time.

On to `Cc1nccc2c1[nH]c1ccccc12`, for which the result in assay [5], in assay [6] and in [7] was inactive.

As for `NCCS`, the Potency result in [1], in assay [2], in [3] and in [4] was “inactive” throughout.

Take `Cc1c(C(=O)c2cccc3ccccc23)c2cccc3c2n1[C@H](CN1CCOCC1)CO3`: the molecule was called inactive in [5] and in assay [6].

As for `COc1c(N2CCNC(C)C2)c(F)cc2c(=O)c(C(=O)O)cn(C3CC3)c12` (stereo unspecified), the Potency result in assay [1], in assay [2], in [3] and in assay [4] was “inactive” in each case.

Regarding `CCCCCCCCCC(CC)c1ccc(S(=O)(=O)O)cc1` (stereo unspecified), in assay [8], the Potency is 1 µM (active). Also, the call in assay [7] was inactive.

Take `CC(=O)Oc1cccc(C)c1`: the Potency entry in [1], in assay [2], in [3] and in assay [4] was “inactive” throughout.

For `O=C(O)CC(O)C(=O)O` (stereo unspecified), the Potency result in assay [1], in assay [2], in assay [3] and in assay [4] was “inactive” each time.

For the molecule `COc1ccc2cc(CCC(C)=O)ccc2c1`, the Potency result in assay [1], in [2], in assay [3] and in [4] was “inactive” in each case.

Regarding `CO/C=C(/C(=O)OC)c1ccccc1Oc1cc(Oc2ccccc2C#N)ncn1`, the Potency entry in assay [8] was “inactive”. Further, the molecule was called inactive in assay [10].

For the molecule `Nc1ccc(N=Nc2ccccc2)cc1`, the Potency result in [8] was “inactive”.

With `CN[C@@H](C)[C@H](O)c1ccccc1`, the Potency result in assay [8] was “inactive”. The molecule was classed as inactive in [10] and in assay [7].

`O=C(O)CCCOc1ccc(Cl)cc1Cl`: the Potency entry in assay [8] is “inactive”. The molecule was called inactive in assay [10] and in assay [7].

`NC(CO)C(=O)NNCc1ccc(O)c(O)c1O` (stereo unspecified): the Potency entry in assay [1], in assay [2], in [3] and in assay [4] was “inactive” in each case.

On to `CC(=O)N[C@@H](CCC(N)=O)C(=O)O`, for which the Potency result in assay [1], in assay [2], in [3] and in assay [4] was “inactive” in each case.

Consider `O=C(O)CNC(=O)CNC(=O)CNC(=O)CSC(=O)c1ccccc1`, for which the Potency result in [1], in assay [2], in assay [3] and in [4] was “inactive” throughout.

On to `CC(C)(C)c1nnc(NS(=O)(=O)c2ccccc2)s1`, for which the Potency result in [1], in assay [2] and in assay [3] was “inactive” each time.

As for `COc1ccc2c(c[n+](C)c3c4cc5c(cc4ccc23)OCO5)c1OC`, in assay [6], the result was inactive.

Regarding `CNCc1ccc(-c2[nH]c3cc(F)cc4c3c2CCNC4=O)cc1`, the Potency entry in [1], in [2], in [3] and in [4] was “inactive” each time.

Take `C/C(=C1\CCOC(=O)S1)N(C=O)Cc1cnc(C)nc1N`: the Potency result in assay [1], in assay [2], in assay [3] and in assay [4] was “inactive” throughout.

Turning to `O=C(O)c1ccccn1`, the Potency entry in assay [1], in assay [2], in assay [3] and in [4] was “inactive” each time.

Consider `CNC(=O)c1ccc(N2C(=S)N(c3ccc(C#N)c(C(F)(F)F)c3)C(=O)C2(C)C)cc1F`, for which, in assay [1], the Potency is 8.91 µM (active). Further, the Potency result in assay [2] and in assay [4] was “inactive” in each case.

Turning to `CCc1c(C)[nH]c2c1C(=O)C(CN1CCOCC1)CC2` (stereo unspecified), the Potency entry in assay [1], in assay [2], in assay [3] and in assay [4] was “inactive” in each case.

As to `C=CCNC(N)=S`, the Potency result in assay [1], in assay [2], in [3] and in assay [4] was “inactive” throughout.

`S=c1[nH]c2ccccc2s1`: the Potency result in assay [1], in [2], in assay [3] and in assay [4] was “inactive” throughout.

As to `CCN(CC)c1ccc(C(=C2C=CC(=[N+](CC)CC)C=C2)c2cc(S(=O)(=O)O)ccc2S(=O)(=O)[O-])cc1`, the Potency result in [1] and in [3] was “inactive” throughout.

Regarding `CN(C)CC/C=C1/c2ccccc2COc2ccc(CC(=O)O)cc21`, the Potency result in assay [1], in assay [2], in assay [3] and in assay [4] was “inactive” in each case.

As for `CC(=O)Nc1ccc(O)cc1`, the Potency entry in [1], in [2], in [3] and in assay [4] was “inactive” each time.

Take `NC1=NC(=O)N2CC12` (stereo unspecified): the Potency entry in assay [1], in assay [2], in assay [3] and in assay [4] was “inactive” each time.
